Results filed as inconclusive are left out. A number with no mark means an inactive call. The source made the active and inactive calls. The call rests on the fitted dose curve; in most records, active means well fitted activation curve with a large enough effect; inconclusive means small, poorly fitted or top-dose-only effect; inactive means no such curve, though single readings can be large or run the other way.
assay: qHTS assay for re-activators of p53 using a Luc reporter: Hit Validation with no p53 Expressed; details: p53-null cells, luciferase reporter counter-screen; series mostly up to 46.1 µM; activity change, positive = activation: at the top concentration; on activity change, positive = activation: 0% is about no effect
Summary of the method: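 Without p53 expression, cells (1000/well, Opti-MEM + 10% FBS) were exposed 24 h at 37 deg C to compounds in a 1:5 series from 10 mM stock (top 46.1 µM in well). Luminescent signal read 10 min after Amplite addition; actives flag unspecific activation.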
Potency means the concentration at half of the fitted maximal effect.

Row | SMILES | activity change, positive = activation | Potency
1 | C/C(=N\NC(=O)c1ccc(F)cc1)c1ccccn1 | 11.7% | –
2 | CC(C)c1ccc(OCC(=O)NC(C)c2ccccc2)cc1 (centres undefined) | 97.3% | –
3 | CCCCn1c(SCC(=O)N2CCCC2=O)nc2cc(S(N)(=O)=O)ccc21 | -34.7% | –
4 | CCc1nnc(NC(=O)CCC(=O)Nc2ccccc2)s1 | 6.24% | –
5 | CCc1ccc(C(=O)Nc2nc3ccccc3[nH]2)cc1 | -79.2% | –
6 | CCc1cc2c(=O)c(-c3ccc4c(c3)OCCO4)coc2cc1OS(C)(=O)=O | 59.3% | –
7 | O=C(N/N=C1\CCc2ccccc21)c1ccccc1O | 10.7% | –
8 | Cc1ccc(/C=C(\C#N)C(=O)NCC2CCCO2)o1 (centres undefined) | -20.6% | –
9 | CCN(CC)CCN1C(=O)C(=O)/C(=C(/O)c2cnn(-c3ccccc3)c2C)C1c1ccc(C)o1 (centres undefined) | 24.6% | –
10 | c1cnc2c(OCc3nc4ccccc4[nH]3)cccc2c1 | 89.4% | –
11 | CCCCCc1nnc(NC(=O)C2CCCO2)s1 (centres undefined) | -9.05% | –
12 | O=C(NNC(=O)c1ccc(Cl)cc1Cl)c1ccncc1 | -31.3% | –
13 | O=C(Nc1cccnc1Cl)c1cc(-c2ccccc2O)on1 | 49% | –
14 | Cc1cs/c(=N/C(=S)Nc2ccccc2)n1C | – | 1300 nM (active)
15 | CN1C(=O)C2(OCC(CO)([N+](=O)[O-])CO2)c2ccccc21 (centres undefined) | -34.5% | –
16 | CC(=O)c1cccc(NS(=O)(=O)N(C)C)c1 | 0.341% | –
17 | Cn1cc(Cl)c(C(=O)Nc2nc3ccccc3s2)n1 | 36.7% | –
18 | Cc1ccc(C(=O)NC2CC2)cc1S(=O)(=O)N1CCOCC1 | -41.5% | –
19 | O=C(Nc1ncc(Cc2ccccc2)s1)c1cccs1 | 50.1% | –
20 | CCc1ccc(NC(=O)c2cnn3ccccc23)cc1 | 30.8% | –

Row | SMILES | activity change, positive = activation | Potency
21 | CC(=O)/C=C(\C)Nc1ccc(-c2cnc(-c3ccccc3)o2)cc1 | 2.82% | –
22 | Cc1ccc(OCCN2CCOCC2)cc1C | 7.55% | –
23 | COc1ccc(C(=O)N/N=C(\C)c2ccccn2)cc1OC | -5.69% | –
24 | O=C(Oc1ccccc1/C=C\C(=O)c1cc2ccccc2o1)c1cccc(F)c1 | 4.1% | –
25 | O=C(NCCOc1ccccc1F)c1cc(F)c(F)cc1Cl | 31.2% | –
26 | COc1ccc2cc3c(N)nn(C(=O)c4ccc(Cl)c([N+](=O)[O-])c4)c3nc2c1 | -33.9% | –
27 | Cc1ccc(NC(=S)NCC2CCCO2)c(OC(F)F)c1 (centres undefined) | -4.01% | –
28 | COc1ccccc1Oc1c(C)oc2c(CN(C)C)c(O)ccc2c1=O | -5.95% | –
29 | N#CC(c1ccccc1)C1CCN(Cc2ccccc2)CC1 (centres undefined) | 71.6% | –
30 | Cc1ccc(C(C)C)c(OCc2ccc(C(=O)N/N=C/c3ccc(O)cc3O)cc2)c1 | -41.7% | –
31 | Cc1ccsc1/C=C1\CCc2ccccc2C1=O | 1.15% | –
32 | Cc1ccc(C(=O)Nc2cnc3sc(C)nn3c2=O)cc1 | 45.9% | –
33 | CCOc1ccc(-c2nnc(SCC(=O)N3CCNC3=O)o2)cc1 | 12.5% | –
34 | COCC(C)NC(=O)C1CC(=O)N(c2ccc(C)cc2)C1 (centres undefined) | -10.8% | –
35 | S=C(Nc1ccccc1)Nc1nc2ccccc2n1CCOc1ccc(Br)cc1 | -17.4% | –
36 | CN1CCc2c(sc(NC(=O)C3COc4ccccc4O3)c2C(N)=O)C1 (centres undefined) | -38.2% | –
37 | Cn1c(-c2ncc(F)cc2F)cc2onc(-c3c(F)cccc3Cl)c2c1=O | 66.8% | –
38 | COc1ccc(C(=O)C(CN2CCCC2)c2ccccc2)cc1 (centres undefined) | -66% | –
39 | c1ccc2sc(-c3ccc4c(c3)OCO4)nc2c1 | -24.1% | –

— PubChem BioAssay AID624331 (National Center for Advancing Translational Sciences (NCATS), 2012)
